The record followed here is PubChem BioAssay (NCATS).

For one assay, the system named is WaGa. Put plainly: qHTS assay to identify novel small-molecules to repurpose for Merkel cell carcinoma treatment (AID 1296009). For activity change, negative = cytotoxicity: % is set by controls: 0 for no effect and ±100 for the full control effect. Note: nearly all actives have a fitted effect of over 60% in size. Note: potency is the fitted concentration of half-maximal effect. The settings on record: MCC and control cell lines, CellTiter-Glo viability, 72 h; series mostly up to 46 µM. A digest of the protocol:
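After compound transfer in DMSO, plates were kept 72 hr at 37 degree celsius. Luminescent ATP signal from CellTiter-Glo served as viability measure, normalized against DMSO and no-cell controls.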

For another assay, the system named is C33A. Put plainly: Primary qHTS to identify gynecologic anti-cancer compounds using libraries of approved drugs and bioactive compounds (AID 1345084). Note: % is set by controls: 0 for no effect and ±100 for the full control effect; nearly all actives have a fitted effect of over 55% in size. The settings on record: Gynecologic cancer cell panel viability, ATPlite luminescence, 48 h; series mostly up to 57.5 µM. The gist of the method: (§1)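 ATP-based viability (ATPlite), 1,000 cells/well, 16 h pre-incubation, 48 h compound at 37 C, 5% CO2, 15 min RT before read.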

The next assay has as its system CAOV3. Described as above. The settings on record: Gynecologic cancer cell panel viability, ATPlite luminescence, 48 h; series mostly up to 57.5 µM. A digest of the protocol: as §1
(Cellular ATP, detected with luciferase, serves as a proxy for viable cell number.)

The test system of a further assay is CASKI. The description is as above. The note with it: Gynecologic cancer cell panel viability, ATPlite luminescence, 48 h; series mostly up to 57.5 µM. A digest of the protocol: as §1
For the next assay, the system named is Es-2. Described as above. The settings on record: Gynecologic cancer cell panel viability, ATPlite luminescence, 48 h; series mostly up to 57.5 µM. A digest of the protocol:
as §1

In a further assay the test system is HeLa. The assay is described as above. The note with it: Gynecologic cancer cell panel viability, ATPlite luminescence, 48 h; series mostly up to 57.5 µM. A digest of the protocol:
as §1

A further assay has as its system Hek293T. The description is as above. The settings on record: Gynecologic cancer cell panel viability, ATPlite luminescence, 48 h, control line for the selectivity index; series mostly up to 57.5 µM. A digest of the protocol:
as §1

The subject of a further assay is PA-1. The description is as above. The note with it: Gynecologic cancer cell panel viability, ATPlite luminescence, 48 h; series mostly up to 57.5 µM. The gist of the method: as §1
A further assay has as its system SKOV3. The description is as above. The note with it: Gynecologic cancer cell panel viability, ATPlite luminescence, 48 h; series mostly up to 57.5 µM. The gist of the method:
as §1

The next assay deals with Tov-21-G. The assay is described as above. The note with it: Gynecologic cancer cell panel viability, ATPlite luminescence, 48 h; series mostly up to 57.5 µM. The gist of the method: as §1
Another assay has as its system Tov112D. The assay is described as above. The settings on record: Gynecologic cancer cell panel viability, ATPlite luminescence, 48 h; series mostly up to 57.5 µM. The gist of the method: as §1
Assay [1] is described as follows: Drug repurposing screens with cells derived from glioblastoma tumor samples (AID 1345199). For activity, negative = cell killing: % is set by controls: 0 for no effect and ±100 for the full control effect. Note: nearly all actives have a fitted effect of over 40% in size. Note: potency is the fitted concentration of half-maximal effect. The settings on record: GBM patient neurospheres viability, ATP luminescence, 48 h. The gist of the method:
(§2)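 Four patient lines of CD133+ GBM neurospheres were screened at several concentrations; hits were retested in those lines plus three slower-growing GBM lines, using 48-hour treatment and ATP-based viability.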

The test system of a further assay is JEG-3. Put plainly: Primary qHTS to identify gynecologic anti-cancer compounds using libraries of approved drugs and bioactive compounds (AID 1345084). Note: % is set by controls: 0 for no effect and ±100 for the full control effect; nearly all actives have a fitted effect of over 55% in size. The note with it: Gynecologic cancer cell panel viability, ATPlite luminescence, 48 h; series mostly up to 57.5 µM. The gist of the method:
as §1
(In general: qHTS replaces the single test concentration by a dilution series.)

In a further assay the test system is OV90. The assay is described as above. The settings on record: Gynecologic cancer cell panel viability, ATPlite luminescence, 48 h; series mostly up to 57.5 µM. The gist of the method:
as §1

Assay [2] has as its target Nuclear receptor subfamily 1 group I member 2 (Rattus norvegicus) (UniProt Q9R1A7). The assay is described as follows: qHTS assay for small molecule activators of the rat pregnane X receptor (rPXR) signaling pathway (AID 651751; call rule not given here; note: 0% is about no effect). The note with it: rPXR reporter cells, luciferase (One-Glo), 24 h.
Assay [3] can be described thus: qHTS assay for small molecule activators of the human pregnane X receptor (PXR) signaling pathway (AID 720659; call rule not given here; note: 0% is about no effect).
The subject of another assay is astro. Put plainly: Drug repurposing screens with cells derived from glioblastoma tumor samples (AID 1345199). For activity, negative = cell killing: % is set by controls: 0 for no effect and ±100 for the full control effect. Note: nearly all actives have a fitted effect of over 40% in size. Note: potency is the fitted concentration of half-maximal effect. The note with it: viability, ATP luminescence, 48 h; series mostly up to 45.9 µM. The gist of the method: as §2
Setting [4] is: at 46.1 µM (top of the series), tumour line C.
The mark [5] stands for this setting: at 45.9 µM (top of the series), tumour line B.
[6] abbreviates: at 45.9 µM (top of the series), tumour line D.
Setting [7] is: at 46 µM (top of the series), tumour line A.

Each structure is given as a SMILES string. Values without a mark were called inactive. Inconclusive results are not listed. Active and inactive are the calls of the source. Unless noted, calls come from the whole dose curve; as a rule, active = well fitted curve in the direction sought with a large enough effect; inconclusive = small, poorly fitted or top-dose-only effect, or another doubt; inactive = no such curve, though single readings can be large; an effect the other way counts as inactive or inconclusive.

Sequence of Nuclear receptor subfamily 1 group I member 2 (Rattus norvegicus) (Q9R1A7 whole entry, looked up): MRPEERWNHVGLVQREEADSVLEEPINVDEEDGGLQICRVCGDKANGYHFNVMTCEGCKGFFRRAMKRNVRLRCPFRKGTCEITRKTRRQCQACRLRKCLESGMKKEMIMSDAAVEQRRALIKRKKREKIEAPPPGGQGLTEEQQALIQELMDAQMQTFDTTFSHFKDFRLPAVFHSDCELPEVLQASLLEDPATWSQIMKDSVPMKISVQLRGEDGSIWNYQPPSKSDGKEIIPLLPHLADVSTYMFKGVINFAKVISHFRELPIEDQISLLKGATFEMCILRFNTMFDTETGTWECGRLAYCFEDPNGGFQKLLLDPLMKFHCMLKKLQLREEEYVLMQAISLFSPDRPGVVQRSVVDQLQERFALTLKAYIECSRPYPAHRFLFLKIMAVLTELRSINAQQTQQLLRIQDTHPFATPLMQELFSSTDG

As for `CCCC(=O)OC[C@@H](OC(=O)CCC)[C@@H](OC(=O)CCC)[C@H](Cn1c2nc(=O)[nH]c(=O)c-2nc2cc(C)c(C)cc21)OC(=O)CCC`, the Potency with WaGa was 4.22 µM (active); in assay [1] (tumour line A), 8.91 µM (active); in [1] (tumour line D), 12.6 µM (active). Moreover, the Potency entry with C33A, in the assay with CAOV3, in the assay with CASKI, with Es-2, with HeLa and in the assay with Hek293T was “inactive” in each case. Also, the Potency entry with PA-1, in the assay on SKOV3, in the assay on Tov-21-G and with Tov112D was “inactive” in each case. In assay [1] (setting [4]), the activity, negative = cell killing is -29.1%.

As for `Nc1cc(-c2ccncc2)c[nH]c1=O`, the Potency result in the assay on WaGa, in the assay on C33A, with CAOV3, in the assay with CASKI, with Es-2 and with HeLa was “inactive” throughout. The Potency result in the assay on Hek293T, in the assay with JEG-3, with OV90, in the assay with PA-1, with Tov-21-G and in the assay with Tov112D was “inactive” each time. Moreover, the activity, negative = cell killing in assay [1] (setting [5]) is -15%; in [1] (setting [6]), 3.16%; in assay [1] (setting [7]) it was -22.8%; in [1] (setting [4]), -16.3%. Further, the max response in assay [2] was -2.86%. For the same compound, the outcome in assay [3] was inactive.

For the compound `Nc1c(CC(=O)O)cccc1C(=O)c1ccc(Br)cc1`, the Potency result in the assay with WaGa, in the assay with C33A, in the assay on CAOV3, in the assay on CASKI, in the assay on Es-2 and in the assay on HeLa was “inactive” in each case. In addition, the Potency entry with Hek293T, with JEG-3, in the assay with OV90, with PA-1, in the assay on SKOV3 and in the assay on Tov-21-G was “inactive” throughout. In addition, the Potency result in the assay with Tov112D and in the assay with astro was “inactive” throughout. For the same compound, the activity, negative = cell killing in [1] (setting [5]) was -6.17%; in [1] (setting [6]), -6.69%; in assay [1] (setting [7]), -19.8%; in assay [1] (setting [4]), 10.2%.

Turning to `O=C(O)Cc1cccc(-c2cc(CCCCCCc3ccc(O[C@H]4O[C@H](CO)[C@@H](O)[C@H](O)[C@@H]4O)c(-c4cccc(CC(=O)O)c4)c3)ccc2O[C@H]2O[C@H](CO)[C@@H](O)[C@H](O)[C@@H]2O)c1`, the activity change, negative = cytotoxicity in the assay with WaGa is 8.43% [at 0.597 µM]; in the assay on C33A, -0.854% [at 0.462 µM]; with CAOV3, 12.9% [at 0.462 µM]; in the assay with CASKI it was -1.06% [at 0.462 µM]; in the assay with Es-2 it was 2.88% [at 0.462 µM]; with HeLa, 7.81% [at 0.462 µM]. Besides, the activity change, negative = cytotoxicity is 0.655% [at 0.462 µM] with Hek293T; 24.2% [at 0.462 µM] in the assay on JEG-3; 11.3% [at 0.462 µM] in the assay on OV90; 22.2% [at 0.462 µM] with PA-1; 4.72% [at 0.462 µM] in the assay on Tov-21-G; 13.8% [at 0.462 µM] in the assay on Tov112D. Further, the activity, negative = cell killing in [1] (setting [5]) is -15%; in assay [1] (setting [6]) it was -11.6%; in [1] (setting [7]), -35.4%; in assay [1] (setting [4]), 0.695%. Further, the Potency entry in the assay on astro was “inactive”.

Take `C[N+]1(C)[C@@H]2CC(OC(=O)[C@H](CO)c3ccccc3)C[C@H]1[C@@H]1O[C@@H]12` (stereo partly drawn): the Potency entry in the assay on WaGa, in the assay on C33A, in the assay on CAOV3, with CASKI, in the assay on Es-2 and in the assay with HeLa was “inactive” each time. For the same compound, the Potency result in the assay with Hek293T, in the assay with JEG-3, with OV90, in the assay on PA-1, with SKOV3 and in the assay with Tov-21-G was “inactive” in each case. In the assay on Tov112D, the Potency result is “inactive”.

`N=C(N)N`: the Potency result in the assay with WaGa, in the assay on C33A, with CAOV3, with CASKI, in the assay on Es-2 and in the assay on HeLa was “inactive” in each case. Also, the Potency result in the assay with Hek293T, with JEG-3, with OV90, in the assay on SKOV3, in the assay with Tov-21-G and in the assay with Tov112D was “inactive” in each case. Further, the Potency result in the assay on astro is “inactive”. Moreover, the activity, negative = cell killing in [1] (setting [5]) was -7.3%; in [1] (setting [6]), -23.5%; in [1] (setting [7]), -16.6%; in assay [1] (setting [4]) it was -13.1%.

As to `CC(C(=O)O)c1ccc(C(=O)c2ccccc2)s1` (stereo not drawn), the Potency entry in the assay on WaGa, in the assay on C33A, in the assay with CAOV3, with CASKI, in the assay on Es-2 and with HeLa was “inactive” throughout. Besides, the Potency result with Hek293T, in the assay on JEG-3, with OV90, with PA-1, with Tov-21-G and with Tov112D was “inactive” each time. Also, the Potency entry with astro was “inactive”. Further, the activity, negative = cell killing in assay [1] (at 20 µM (top of the series), tumour line C) is -11.8%; in assay [1] (at 21.2 µM (top of the series), tumour line B), -9.92%; in assay [1] (at 21.2 µM (top of the series), tumour line D), 4.8%.
